# PubChem BioAssay (Tox21)
# Results filed as inconclusive are left out. A number with no mark means an inactive call. Active and inactive are the calls of the source. Calls come from the whole dose curve.
# Biological target: Beta-2 adrenergic receptor (Homo sapiens) (UniProt P07550)
# Assay: Adrenergic beta2 receptor (ADRB2) small molecule antagonists, cell-based qHTS assay (AID 1963592); note: nearly all actives have a fitted effect of over 50% in size
# Conditions: CHO-ADRB2 cells, isoproterenol-stimulated cAMP HTRF ratio, 0.5 h; series mostly up to 92.4 µM; activity change, negative = inhibition: at the top concentration
# Text: U.S. Tox21 Program National Center for Advancing Translational Sciences [NCATS] Division of Preclinical Innovation [DPI] U.S. Environmental Protection Agency [EPA] National Institutes of Environmental Health Sciences [NIEHS] National Toxicology Program [NTP] U.S. Food and Drug Administration [FDA] Tox21 Assay Overview: Beta adrenergic receptors (Beta-ARs) belong to the G-protein coupled receptor (GPCR) superfamily, includes three subtypes - beta1, beta2, and beta3. Beta1-AR is the predominant receptor subtype expressed in the heart, and beta2-AR is expressed in the kidney, lung, blood vessel and in the heart, and beta3 is found in the adipocytes. Beta1 and 2 ARs couple to Gs protein and elevate cyclic adenosine mono phosphate (cAMP), which activates protein kinase A and leads to the downstream signaling responsible for the physiological actions. Beta-AR agonists or antagonists are the most prescribed therapeutic agents for heart failure and asthma, and these were one of the first target receptors for the rational drug design. Tox21 10K compound library was screened using the cAMP-Gs dynamic assay (Cisbio Bioassays, Shelton, CT) to identify agonists/antagonists of the Gs-coupled human adrenergic, beta2 receptor (ADRB2) in the CHO-ADRB2 cell line (Codex BioSolutions, Inc. Gaithersburg, MD), which stably over-expresses ADRB2. The principle of cAMP-Gs dynamic assay is based on HTRF technology, which facilitates the fluorescence resonance energy transfer (FRET) between donor Europium cryptate and acceptor d2-labeled cAMP. The cAMP generated within cells competes with the red acceptor, d2-labled cAMP, for binding to the monoclonal anti-cAMP-cryptate (Europium donor). An increase in intracellular cAMP leads to the disruption of FRET signal, and the signal is inversely proportional to the cAMP concentration. Propranolol HCl (Sigma-Aldrich, St. Louis, MO) was used as a positive control in the screening.
# Tox21 Assay Protocol Summary: CHO-ADRB2 cells were dispensed at 1,000/well in 4uL assay medium into white/solid 1536-well plates (Greiner Bio-One North America Inc., Monroe, NC) using a Multidrop Combi dispenser (ThermoFisher Scientific, Waltham, MA). The assay plates were incubated at 37C and 5% CO2 for an overnight (18-20hr). Then positive control and test compounds dissolved in DMSO were transferred to the assay plates at 23nL using a Pintool station (Wako, San Diego, CA). Following the compound and positive control transfer, 1uL agonist-stimulation mix containing 1nM Isoproterenol HCl, 100uM IBMX and 25uM Ro-20-1724 was added to each well of the assay plates using BioRAPTR Flying Reagent Dispenser (FRD, Beckman Coulter, Brea, CA). The assay plates were incubated at room temperature for 0.5hr. Then 2.5ul each d2-labled cAMP and anti-cAMP-cryptate solutions were added separately to each well of the assay plates using an FRD and the assay plates were incubated at room temperature for 1hr. The fluorescence signal was measured at two different wavelengths (665nm and 615nm) using an Envision plate reader (Perkin Elmer, Shelton, CT). Data were expressed as the ratio of 665 nm/615 nm.
# % is set by controls: 0 for no effect and ±100 for the full control effect.
# Chain of Beta-2 adrenergic receptor (Homo sapiens) (P07550 whole entry, looked up): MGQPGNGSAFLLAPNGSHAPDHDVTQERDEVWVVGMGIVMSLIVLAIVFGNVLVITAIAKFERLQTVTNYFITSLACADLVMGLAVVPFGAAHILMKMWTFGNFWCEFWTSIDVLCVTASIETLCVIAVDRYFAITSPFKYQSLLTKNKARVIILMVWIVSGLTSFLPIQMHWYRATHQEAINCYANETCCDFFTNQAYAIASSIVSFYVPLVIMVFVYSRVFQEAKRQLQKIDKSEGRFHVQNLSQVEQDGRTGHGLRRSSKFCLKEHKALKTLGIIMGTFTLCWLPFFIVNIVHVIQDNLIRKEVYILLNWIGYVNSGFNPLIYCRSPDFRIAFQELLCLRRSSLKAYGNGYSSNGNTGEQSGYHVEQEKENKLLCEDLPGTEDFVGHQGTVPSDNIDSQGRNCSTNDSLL
Structure (SMILES),"activity change, negative = inhibition",Potency
CC(=O)O[C@H](CC(=O)[O-])C[N+](C)(C)C,4.75%,
OCc1c2ccccc2cc2ccccc12,-5.8%,
CC(=O)O[C@H]1C[C@@H]2CC[C@@]1(C)C2(C)C,-10.9%,
CCCCOC(=O)[C@H](C)O,-0.651%,
CCOCCC(=O)OCC,13.2%,
NC(=S)Nc1cccc2ccccc12,-15.5% [at 8.39 µM],
C(/C=C/C=C/Nc1ccccc1)=Nc1ccccc1,3.56%,
Clc1cc(Cl)c(Cl)c(Cl)c1Cl,8.55%,
C1COC1,-6.83%,
C=C(C)C(=O)OCCC[Si](Cl)(Cl)Cl,-29.4%,
Cc1cccnc1,,inactive
Cc1ccc(C(C)c2ccc(C)c(C)c2)cc1C,2.81%,
O=C1c2ccccc2CCc2ccccc21,,inactive
O=C(O)C(=O)Nc1cccc(-c2nn[nH]n2)c1,-7.04% [at 42.5 µM],
CCOC(/C=C(\C)CCC=C(C)C)OCC,-1.63%,
COCC(O)CO (stereo not given),0.383%,
CCCCCC(=O)CC,0.0279%,
CCSC(=O)N(CC)CC,-6.52%,
C[C@@H]1O[C@@H](OC[C@H]2O[C@@H](Oc3c(-c4ccc(O)c(O)c4)oc4cc(O)cc(O)c4c3=O)[C@H](O)[C@@H](O)[C@@H]2O)[C@H](O)[C@H](O)[C@H]1O,,inactive
CC/C=C\CCOC(=O)C(C)C,9.04%,

Structure (SMILES),"activity change, negative = inhibition",Potency
O=C1OC(=O)c2c(Cl)c(Cl)c(Cl)c(Cl)c21,,inactive
Cc1ccc(-c2ccccc2)cc1,-1.45%,
CCOC(=O)C(C)Oc1ccc(Oc2cnc3cc(Cl)ccc3n2)cc1 (stereo not given),,inactive
CN/C(=C\[N+](=O)[O-])NCCSCc1ccc(CN(C)C)o1,,inactive
NC(=O)Nc1ccccc1,-0.333%,
CC[N+](C)(C)c1cccc(O)c1,5.64% [at 42.5 µM],
CC(=O)NCCO,1.17%,
c1ccc2cnncc2c1,2.98%,
Cc1cc(OCCOCC[N+](C)(C)Cc2ccccc2)ccc1C(C)(C)CC(C)(C)C,,inactive
CC(O)C(CO)C(C)O (stereo not given),0.0023%,
CCOC(=O)O[C@]1(C(=O)OCCl)CC[C@H]2[C@@H]3CCC4=CC(=O)C=C[C@]4(C)[C@H]3[C@@H](O)C[C@@]21C,0.36% [at 42.5 µM],
O=C(O)Cc1ccc(CCNS(=O)(=O)c2ccc(Cl)cc2)cc1,6.16% [at 42.5 µM],
COc1ccc(N)c(OC)c1,,inactive
Cc1ccc(C(=O)O)cc1,-10.5%,
CC(C)(C)C(=O)C(Oc1ccc(Cl)cc1)n1ccnc1 (stereo not given),-0.279% [at 42.5 µM],
CCC(C)c1ccccc1 (stereo not given),9.27%,
Cc1cc(CCC(=O)OCCOCCOCCOC(=O)CCc2cc(C)c(O)c(C(C)(C)C)c2)cc(C(C)(C)C)c1O,-0.289%,
CN(C)C(=O)Oc1ccc[n+](C)c1,-7.52% [at 42.5 µM],
CC1(C)[C@H](C(=O)OCc2cccc(Oc3ccccc3)c2)[C@@H]1C=C(Cl)Cl,1.38%,
CCCOCCO,,inactive
